Assay results as given in PubChem BioAssay AID488969 (Vanderbilt High Throughput Screening Facility, 2010).
In all, about 110,000 compounds were measured (“z-score”: median about -0.1, highest 2% from about 2 on). This excerpt belongs to a sample that is enriched for the highest values. The source made the active and inactive calls.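 Rule for the calls: active = z-score in the third read window above 3 or below -3; inactive = the rest.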

The compounds below were run against Metabotropic glutamate receptor 8 (Rattus norvegicus) (UniProt P70579) (assay: mGluR8 Gi/Go-coupled signaling modulation – cell-based, rat, thallium flux, HTS, primary screen (AID 488969)). Conditions: HEK293 rat mGluR8, GIRK (G protein-gated inwardly rectifying potassium channel) thallium flux, FluoZin2; at 10 µM; stronger effect = higher value; submaximal glutamate (EC20) added with thallium.
Sequence of Metabotropic glutamate receptor 8 (Rattus norvegicus) (P70579 whole entry, looked up): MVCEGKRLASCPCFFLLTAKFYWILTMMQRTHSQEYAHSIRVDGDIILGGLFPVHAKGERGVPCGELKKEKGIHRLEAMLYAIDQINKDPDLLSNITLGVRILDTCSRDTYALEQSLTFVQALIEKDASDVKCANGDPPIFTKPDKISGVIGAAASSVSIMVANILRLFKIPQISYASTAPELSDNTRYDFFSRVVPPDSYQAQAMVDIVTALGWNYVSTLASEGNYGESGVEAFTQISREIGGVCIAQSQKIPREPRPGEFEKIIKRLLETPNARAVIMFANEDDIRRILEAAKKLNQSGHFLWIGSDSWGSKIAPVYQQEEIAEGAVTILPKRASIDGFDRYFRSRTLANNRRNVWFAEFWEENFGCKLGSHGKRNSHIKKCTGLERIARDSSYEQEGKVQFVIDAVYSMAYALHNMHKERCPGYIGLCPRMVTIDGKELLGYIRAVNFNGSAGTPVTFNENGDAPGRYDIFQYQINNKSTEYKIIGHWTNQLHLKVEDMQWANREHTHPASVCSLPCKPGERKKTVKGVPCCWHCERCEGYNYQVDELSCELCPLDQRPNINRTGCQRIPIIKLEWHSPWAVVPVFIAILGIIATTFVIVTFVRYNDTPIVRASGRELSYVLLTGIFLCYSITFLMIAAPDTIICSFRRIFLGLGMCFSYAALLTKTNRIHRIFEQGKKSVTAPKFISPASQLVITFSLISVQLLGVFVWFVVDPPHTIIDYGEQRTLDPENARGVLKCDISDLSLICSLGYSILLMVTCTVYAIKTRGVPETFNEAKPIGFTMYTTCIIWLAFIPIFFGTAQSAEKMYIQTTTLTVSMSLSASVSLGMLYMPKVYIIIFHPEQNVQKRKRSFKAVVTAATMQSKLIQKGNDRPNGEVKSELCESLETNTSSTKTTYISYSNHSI

Structure (SMILES)	z-score
COc1ccc(-c2csc(Nc3cccnc3)n2)cc1OC	-0.0895
CC(=O)N(Cc1ccc(F)cc1)C1=C(NCCc2ccccc2)C(=O)c2ccccc2C1=O	1.71e-05
Fc1ccccc1N1CCN(CC2CC3C=CC2C3)CC1 (centres undefined)	-0.343
O=C(c1ccc([N+](=O)[O-])cc1)N(Cc1ccc(Cl)cc1)N1C(=O)CCCC1=O	-0.682
CC(C)OP(=O)(OC(C)C)C1(O)C(=O)Nc2ccccc21 (centres undefined)	-0.0437
Cn1cccc1Cc1nnc(SCC(=O)N2CCN(c3ccccc3)CC2)n1-c1ccc(F)cc1	-0.223
O=C(Nc1ccc(O)c(-c2nc3ccccc3o2)c1)C1(c2ccc(Br)cc2)CCCC1	-0.297
Nc1c(C(=O)N2CCCCC2)sc(=S)n1-c1ccccc1	-0.163
COC(=O)Cn1c(=NC(=O)c2ccc(OC)cc2)sc2cc(OC)ccc21	-0.189
OCCN(Cc1ccccc1)CC1CCCCC1	0.614
Cc1ccc(-c2noc(CCC(=O)NC3CCN(Cc4ccccc4)CC3)n2)cc1	2.02
COCC(C)n1c(C)cc(C(=O)COC(=O)c2oc3ccccc3c2C)c1C (centres undefined)	-0.927
O=C1CC(c2ccccc2)CC(O)=C1C=NCc1ccccc1 (centres undefined)	-0.229
Cc1cc(C)c(C)c(S(=O)(=O)NCc2ccc(C(=O)N3CCCCC3)cc2)c1C	0.249
COc1cc2c(cc1NC(=O)Nc1cccc(C)c1)oc1ccccc12	2.68
CCN(CC)CCn1cnc2c([nH]c3cccc(OC)c32)c1=O	-0.0646
Cc1ccc(-c2cn(-c3ccccc3)c(SCC(N)=O)n2)cc1C	-1.06
O=C(Nc1ccc(N2CCOCC2)cc1)C1CC1	0.35
Cn1c(=O)c(NCCc2ccccc2)c2c3c(cccc31)C(=O)c1ccccc1-2	1.94
Cc1ccc(C(=O)c2ccccc2C(=O)O)c(O)c1	0.0184
Cc1nn(C)cc1NC(=O)CC12CC3CC(CC(C3)C1)C2	-0.0159
O=C(Nc1nnc(-c2ccccc2)o1)C1CCCCC1	0.0922
CCCCN(CC)CCCNC(=O)CS(=O)(=O)Cc1nc(-c2cccc(OC)c2)oc1C	3.63 (active)

Structure (SMILES)	z-score
Cc1ccc(-c2nnc(CSc3nc(C(C)C)nc4sc(C)c(C)c34)o2)cc1	1.42
CCS/C(N)=N/N=C/c1cc(C)ccc1O	-0.389
CC1CCN(CCCNC(=O)c2cc3c(=O)n(C)c4ccccc4c3n2C)CC1	2.7
CC(c1ccccc1)n1c(-c2ccncc2)n[nH]c1=S (centres undefined)	0.000563
Cn1c(SCC(=O)NC(C)(C)C)nc(O)cc1=O	-0.0162
Cc1ccccc1OCc1nc2ccccc2c(=O)n1/N=C/c1cccc([N+](=O)[O-])c1	-0.0563
COc1ccccc1NCC(=O)N/N=C(\C)c1ccc(Br)s1	-0.279
CCN(CC(=O)c1c(N)n(C)c(=O)n(C)c1=O)c1cccc2ccccc12	2.55
Cc1c(C2Nc3ccccc3C(=O)N2O)cnn1C (centres undefined)	0.189
CCOC(=O)C1C(=O)C=C(/C=C/c2ccccc2)CC1c1ccc(Cl)cc1 (centres undefined)	-0.123
O=C(CSc1nnc(CNC(=O)c2ccco2)o1)c1ccccc1	0.135
COc1cc(NC(=O)c2ccc(COc3ccccc3Br)o2)cc(OC)c1OC	-0.932
COC(=O)c1nnn(CC(=O)Nc2cc(Cl)ccc2C)c1C(=O)OC	-0.484
CCCCCCn1c(C)nc2c(c1=O)c1nc3ccccc3nc1n2/N=C/c1ccco1	0.218
CCOC(=O)c1c(-c2ccc(C)o2)csc1NC(=S)NC(=O)N(C)C	13.6 (active)
O=c1c(-c2nnc(SCc3ccc(Cl)cc3)o2)cccn1Cc1ccccc1	0.618
O=c1/c(=C\c2cccnc2)sc2nc3ccccc3n12	-0.0361
c1ccc(CSc2ncnc3c2cnn3Cc2ccccc2)cc1	-0.473
CC(C)(C)C1CCC2(CC1)Nc1cccc3cccc(c13)N2	4.88 (active)
CCOc1cc2[nH]c(=S)n(CCN3CCCCC3C)c(=O)c2cc1OCC (centres undefined)	0.258
CC(C)(C)C1CCc2c(C(=O)N/N=C/c3cccs3)csc2C1 (centres undefined)	3.34 (active)
CC(=O)NC(=S)Nc1ccc(NC(=O)COc2ccc(Cl)cc2Cl)cc1	-0.0173
O=C(Nc1ccc(N2CCN(C(=O)c3ccco3)CC2)cc1)c1ccc2c(c1)OCO2	0.192

Structure (SMILES)	z-score
CC(C)c1ccc2c(c1)C(=O)NC(C)(C)C2	-0.156
Nc1nc(-c2cccnc2)nn1C(=O)COc1ccccc1	-0.135
CC(=O)c1cccc(NC(=O)C2CCCN2S(=O)(=O)c2cccc3cccnc23)c1 (centres undefined)	4.14 (active)
CC(C)OCCCNC(=O)c1cccc(NC(=O)c2ccccc2)c1	2.99
COc1cc2c(cc1OC)CN(C(=O)C(C)(C)C)CC2	-0.104
COc1ccc(-c2nc(N)n[nH]2)cc1	-0.101
CC1CCN(c2ccccc2NC(=O)c2ccc(F)cc2)CC1	-0.52
O=C(c1ccc(Br)o1)N1CCCc2ccccc21	-0.269
Cc1cc(C)cc(NC(=O)CN(C)S(=O)(=O)c2cnc[nH]2)c1	-0.129
CC(=O)N1N=C(c2ccco2)CC1c1ccc(C)cc1 (centres undefined)	0.0902
COCCNC(=O)c1ccccc1-c1nc(-c2ccccc2OC)no1	0.0674
O=C(COc1ccccc1)N1CCN(S(=O)(=O)Cc2ccccc2)CC1	0.0406
Cn1c(N2CCC(C(N)=O)CC2)nc2c1c(=O)n(Cc1ccc(Cl)cc1)c(=O)n2C	-0.154
CC(=O)SC(C)CC(=O)NCc1ccccc1 (centres undefined)	-0.123
CCNC(=O)C1CC(=O)N(CC)C(=Nc2cc(Cl)c(O)c(Cl)c2)S1 (centres undefined)	0.28
S=C(NCCc1ccccc1)N/N=C/c1cccc(Cl)c1Cl	2.63
Cc1nnc(SCC(=O)Nc2ccccc2N2CCOCC2)s1	-0.0127
C#CCn1cc(/C=N/NC(=O)c2cc3ccccc3o2)c2ccccc21	-0.24
CCOC(=O)CSc1cc(CS(=O)(=O)c2ccccc2)nc(-c2ccccc2)n1	-0.223
Cc1ccc(-c2n[nH]c(=S)n2/N=C/c2ccc(C)s2)cc1	2.29
CCOC(=O)c1cnc2c(C)c(Cl)ccc2c1Nc1ccc(S(=O)(=O)Nc2ncccn2)cc1	9.28 (active)
Cc1ccc(CNC(=O)c2ccc3c(=O)n(CCCN4CCCC4=O)c(=S)[nH]c3c2)cc1	-0.167
Cc1ccc(-n2nnnc2SC(C)C(=O)NCC(=O)Nc2ccc(F)c(F)c2F)c(C)c1 (centres undefined)	-0.287

Structure (SMILES)	z-score
Cn1ncc(C#N)c1NC(=O)c1cc(-c2ccccc2Cl)on1	0.559
CCOC(=O)C1=C(C)N(c2ccc(OC)cc2)C(=O)/C1=C\c1cccs1	-0.132
CC(C)(C)C(=O)Nc1ccc(-c2cn3ccsc3n2)cc1	-1.44
COc1ccc(S(=O)(=O)N(C)CC(=O)Nc2ccc3c(c2)OCO3)cc1	0.0177
Cc1cc(NS(=O)(=O)c2ccc(NC(=O)c3cc(-c4ccccc4Cl)nc4ccccc34)cc2)no1	-1.51
OC(COc1ccc(OCC(O)CN2CCCCCC2)cc1)CN1CCCCCC1 (centres undefined)	-0.0132
N=C1/C(=C/c2cccs2)C(=O)N=C2SN=C(SCc3ccccc3)N12	9.53 (active)
CCCN(CCC)S(=O)(=O)c1ccc(C(=O)Nc2nnc(CSC)o2)cc1	0.35
Cc1ccc(C)c(NS(=O)(=O)c2cc(C(=O)NCc3ccco3)ccc2C)c1	-0.408
CCn1nc(C(=O)N2CCN(Cc3ccc4c(c3)OCO4)CC2)c2ccccc2c1=O	-0.474
O=C(CSc1nc(-c2ccc(F)cc2)cs1)N1CCc2ccccc21	-0.119
COC(=O)c1nn(Cc2ccccc2)c(=O)c2ccccc12	0.721
CC(C)NC(=O)c1cc2cc(Br)ccc2oc1=O	-0.497
CCc1ccccc1N(CC(=O)N/N=C/c1ccc(OC(=O)OC)c(OC)c1)S(C)(=O)=O	-0.214
O=C(COc1ccccc1)Nc1cccc2c1CCCC2	-0.151
CCOc1ccc(NC(=S)Nc2ccc(C)c([N+](=O)[O-])c2)cc1	0.652
COC(=O)c1ccc(Cl)c(NC(=O)CN2CCN(Cc3ccccc3)CC2)c1	-0.236
CC(C)(C)C(=O)NC(=S)NNC(=O)c1sc2ccccc2c1Cl	13.7 (active)
CCCCn1c(N)c(C(=S)NC(=O)CC(C)C)c(=O)n(C)c1=O	3.59 (active)
CN(C1CCS(=O)(=O)C1)S(=O)(=O)c1ccc(C2CCCCC2)cc1 (centres undefined)	0.314
CCn1c(SCc2ccc(Cl)cc2)nnc1-c1ccccc1	3.4 (active)
CCCOc1ccc(C(C(=O)OCCN(CC)CC)c2ccccc2)cc1 (centres undefined)	2.43
COC(=O)c1ccccc1NC(=S)NC(=O)C1CC1	-0.189

Structure (SMILES)	z-score
CCn1c(C)c(C2=CCN(S(=O)(=O)c3ccc(C)cc3)CC2)c2ccccc21	0.0891
CC(/C=N/n1c(-c2cc(C)[nH]n2)n[nH]c1=S)=C\c1ccccc1	-0.302
C=CCn1c(SC2CCOC2=O)nc2sc(C)c(C)c2c1=O (centres undefined)	-0.995
O=C(C1CCCN1S(=O)(=O)c1cccc2cccnc12)N1CCn2c1nc1ccccc12 (centres undefined)	3.63 (active)
O=C(NNC(=O)c1ccc(Cl)cc1Cl)c1ccncc1	0.97
O=C(Nc1ccc(Cl)c(Cl)c1)Nc1cc(S(=O)(=O)N2CCOCC2)ccc1N1CCCC1	0.00467
CCCCn1c(O)c(N=Nc2ccccn2)c2ccccc21	2.97
COc1ccc(-c2nnn(CCc3nn[nH]n3)n2)cc1	-0.103
CCc1ccc(N/C(SC)=C(/C#N)C(N)=O)cc1	0.119
CCC(=O)NC(=S)Nc1ccccc1C(F)(F)F	0.0622
Cc1ccc(Nc2ccc(S(=O)(=O)N3CCOCC3)cc2[N+](=O)[O-])c(C)c1	1.29
CC1(C)Cc2[nH]c(=O)c(C#N)cc2CS1	0.0257
Cc1ccc(NC(=O)N2CCCN(Cc3ccc(F)cc3)C2)cc1C	-0.435
COc1cccc(/C=N/NC(=O)CCn2nnc3ccccc32)c1	2.1
C=CCNC(=S)Nc1sc2c(c1C(=O)OCC)CCN(C(=O)OCC)C2	0.145
COC(=O)c1ccccc1NC(=O)C1CC(c2ccccc2O)=NO1 (centres undefined)	2.57
C/C(=N\NC(=O)c1c(Cl)c(C)nn1C)c1cccc(NC(=O)COc2ccccc2)c1	-0.103
O=c1oc(-c2ccco2)nc2ccccc12	-0.973
CC1=C/C(=N\OS(=O)(=O)c2ccccc2)C(C)=CC1=O	-0.189
O=S(=O)(N/N=C/c1ccc(OC2CSC2)cc1)c1ccccc1	-0.00217
CN(C)CCCOC(=O)c1ccc(Cl)cc1Cl	0.77
C=CCn1c(=S)[nH]c2ccc(Br)cc2c1=O	15 (active)
